Test results from PubChem BioAssay AID624273 (Broad Institute, 2012).
Hit rate of the full screen: of about 1,000 compounds, about 230 (23%) were called active. Inconclusive results (about 1%) are left out. No rule for the calls is given here. Some of the results follow. Results with a measured potency or affinity are listed apart.

biological target: Long-chain-fatty-acid--AMP ligase FadD28 (Mycobacterium tuberculosis (strain ATCC 25618 / H37Rv)) (UniProt P9WQ59); test: inhibitors of FadD28 bisubstrate probe binding, dose response, biochemical, fluorescence polarization, cherry-pick (AID 624273); conditions: series mostly up to 50 µM
Sequence (P9WQ59 whole entry, looked up): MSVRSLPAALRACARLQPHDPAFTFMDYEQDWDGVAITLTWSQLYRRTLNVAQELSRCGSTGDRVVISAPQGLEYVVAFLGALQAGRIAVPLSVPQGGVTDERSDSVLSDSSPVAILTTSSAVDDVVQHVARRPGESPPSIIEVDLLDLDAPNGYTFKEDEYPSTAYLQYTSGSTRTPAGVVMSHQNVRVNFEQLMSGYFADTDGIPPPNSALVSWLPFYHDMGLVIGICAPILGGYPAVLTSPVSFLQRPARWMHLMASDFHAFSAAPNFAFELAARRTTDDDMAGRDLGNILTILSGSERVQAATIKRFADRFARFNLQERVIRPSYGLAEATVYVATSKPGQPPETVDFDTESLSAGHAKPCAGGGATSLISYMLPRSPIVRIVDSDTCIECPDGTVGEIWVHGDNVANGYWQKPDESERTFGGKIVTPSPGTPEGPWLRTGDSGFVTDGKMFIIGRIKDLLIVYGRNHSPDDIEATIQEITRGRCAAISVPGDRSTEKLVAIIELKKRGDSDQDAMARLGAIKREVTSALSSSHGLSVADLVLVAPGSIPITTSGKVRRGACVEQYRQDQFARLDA

SMILES	outcome
Nc1ccccc1C#Cc1ccc([N+](=O)[O-])cc1	inactive
Cc1cccnc1C(NC(=O)C1CCN(CCCc2ccccc2)CC1)c1ccc(Cl)cc1 (stereo not given)	inactive
CON(C)C(=O)c1ccccc1N(C)C(=O)OC(C)(C)C	inactive
O=C(CSc1nnc(Cc2ccccc2)o1)c1ccc2c(c1)OCO2	inactive
CC1CCN(S(=O)(=O)c2ccc(NC(=O)Cn3nnc(-c4ccccc4F)n3)cc2)CC1	inactive
O=C(CSc1ccc(-c2nc3ccccc3[nH]2)cn1)Nc1ccc(S(=O)(=O)NC2CC2)cc1	inactive
Cc1ccc(C)c(OCCC(=O)OCC(=O)Nc2cccc(S(=O)(=O)N3CCCC3)c2)c1	inactive
Cc1ccc(NC(=O)COC(=O)c2cccc(S(=O)(=O)N3CCCCCC3)c2)cc1	inactive
CC(Sc1nnc(CNc2cccc3ccccc23)n1-c1ccccc1)C(=O)N/N=C/c1ccco1 (stereo not given)	inactive
Cc1cc(C)c2sc(N(CCCN(C)C)C(=O)c3ccc(S(=O)(=O)N4CCCc5ccccc54)cc3)nc2c1	inactive
CC1(C)Oc2ccc3ccc(=O)oc3c2/C(=C/O)C1=O	inactive
COc1ccc(C2NC3=C(CCC3)C3(C#N)C4(N=C(N)C23C#N)OCCO4)cc1 (stereo not given)	inactive
O=C(Cc1ccc(Cl)cc1)Nc1ccc(N2CCN(C(=O)c3ccco3)CC2)c(Cl)c1	inactive
Cc1nn(-c2ccccc2)c(Cl)c1/C=N/NC(=O)c1cccnc1	inactive
CCOC(=O)c1c(C)nc2sc3c(=O)n(-c4ccc(C(C)=O)cc4)cnc3c2c1-c1ccc(OC)cc1	inactive
C=CCOc1ccc(C2OC34CCCCC3C(C#N)(C#N)C2(C#N)C(=N)O4)cc1 (stereo not given)	inactive
N/C(CSc1ccc(Cl)cc1)=N\NC(=O)c1ccncc1	inactive
Cc1c(NC(=O)c2ccc3ncccc3c2)c(=O)n(-c2ccccc2)n1C	inactive
COC(=O)c1cc(C)nc2c1C(=O)C(=O)C=C2N1CCOCC1	inactive
Cc1ccc(OCCC(=O)OCC(=O)c2c(N)n(CC(C)C)c(=O)n(C)c2=O)cc1	inactive
CCC(=O)c1cccc(-c2ccccc2)c1CC	inactive
COc1ccc(CN(C)C(=O)c2ccc(OCC(=O)Nc3cccc(C(F)(F)F)c3)c(OC)c2)c(OC)c1	inactive
COc1cc(OC)c(C2=NOC(C(=O)Nc3c(C)n(C)n(-c4ccccc4)c3=O)C2)cc1Cl (stereo not given)	inactive
CCCCOc1ccc(Nc2cc(Cl)ccc2C(=O)O)cn1	inactive
N#CCC(=O)Nc1ccc(C(=O)OCC(=O)Nc2cccc(C(F)(F)F)c2)cc1	inactive

SMILES	outcome
Cc1ccc(NC(=O)CN2C(=O)S/C(=C/c3ccc(-c4cc(C(=O)O)ccc4C)o3)C2=O)cc1C	inactive
O=C(NCc1ccccc1)C1=C[C@@H](c2ccc(C(F)(F)F)cc2)C[C@@H](OCCCCO)O1	inactive
NC(Cc1ccc(C(F)(F)F)cc1)c1csc(NC(=O)Nc2ccccc2Cl)n1 (stereo not given)	inactive
Cc1onc(C(=O)N2CCC(C(N)=O)CC2)c1-c1ccccc1Cl	inactive
COc1cc(NC(=O)C2CCN(S(=O)(=O)c3ccc(Cl)cc3)CC2)ccc1-n1cnnn1	inactive
CSc1cccc(CN2CCC(CCC(=O)NC3CC3)CC2)c1	inactive
S=c1nc(-c2ccco2)[nH][nH]1	inactive
COc1ccc(OC)c(-n2c(-c3cc(-c4ccco4)[nH]n3)n[nH]c2=S)c1	inactive
Cc1nnc(NC(=O)C2CC(=O)N(c3ccc4c(c3)OCCO4)C2)s1 (stereo not given)	inactive
COc1ccc(C2(CNC(=O)C(c3ccccc3)c3ccccc3)CCOCC2)cc1OC	inactive
NNC(=O)C1CCCn2c1nc1sc3c(c1c2=O)CCCC3 (stereo not given)	inactive
Cc1ccc(C(=O)NCCSCc2ccc(Cl)cc2Cl)cc1[N+](=O)[O-]	inactive
COc1ccc(C(=O)NCCSCc2ccc(C)cc2)cc1	inactive
Cc1ccc(CSCCNC(=O)c2ccc(NS(C)(=O)=O)cc2)cc1	inactive
COc1ccc(CNC(=O)c2ccc(Cl)c(S(=O)(=O)N3CCCCCC3)c2)cc1	inactive
Cc1ccc(CSCCNC(=O)/C=C/c2ccccc2Cl)cc1	inactive
O=C(CSc1ccc(Cl)cc1)N1CCOCC1	inactive
COc1ccc(CCNC(=O)c2ccc(CNS(=O)(=O)c3cccc(Cl)c3)cc2)cc1OC	inactive
Brc1ccc(Sc2cnc3ccccc3n2)cc1	inactive
C=CCSc1nnc2nc3c(nn12)c1cc(C)ccc1n3CC=C	inactive
COc1ccc(CCNC(=O)c2ccc(CNS(=O)(=O)c3ccc(C(C)(C)C)cc3)cc2)cc1OC	inactive
COc1ccc(C(=O)Nc2ccc(C)cn2)cc1S(=O)(=O)N1CCCc2ccccc21	inactive
COc1ccc(C(=O)NCc2ccc(C)cc2)cc1S(=O)(=O)N1CCCc2ccccc21	inactive
COC(=O)CC1C(=O)NCCN1C(=O)c1ccc(S(=O)(=O)N2CCOCC2)cc1 (stereo not given)	inactive
CC1(c2ccc(OC(F)F)cc2)NC(=O)N(CC(=O)NC2CCCC2)C1=O (stereo not given)	inactive

SMILES	outcome
CC(C)CCNc1nc(N2CCCC2)c2c(c1C#N)CCN(C)C2	inactive
CN(c1ccccc1)S(=O)(=O)c1ccc(NC(=O)CC(=O)c2ccccc2)cc1	inactive
Cc1ccc(NC(=O)c2cc([N+](=O)[O-])ccc2N2CCOCC2)cc1C	inactive
O=C(CCNC(=O)c1ccc([N+](=O)[O-])cc1)Nc1ccccc1N1CCOCC1	inactive
CCN(CC)S(=O)(=O)c1cc(NC(=O)c2cc([N+](=O)[O-])ccc2N2CCOCC2)ccc1C	inactive
O=C(NNC(=O)c1ccc(Cl)c([N+](=O)[O-])c1)c1ccncc1	inactive
O=C1C=C(O)CC(c2ccco2)C1 (stereo not given)	inactive
CC(=O)C1=C(C)NC(SCC(=O)c2ccc(F)cc2)=C(C#N)C1c1ccco1 (stereo not given)	inactive
COc1ccc(NC(=O)Nc2ccc3c(c2)C(=O)N([C@H](C)CO)C[C@H](C)[C@@H](CN(C)S(=O)(=O)c2ccc(OC)cc2)O3)cc1	inactive
CCN(CC)CCCNC(=O)C1c2ccccc2C(=O)N(C)C1c1ccc(OC)cc1 (stereo not given)	inactive
COc1ccc(/C(N)=N/OC(=O)c2c(-c3ccccc3Cl)noc2C)cc1OC	inactive
CCOc1cc(/C=C2\SC(=O)N(CC(=O)Nc3ccccc3F)C2=O)cc([N+](=O)[O-])c1O	inactive
O=C1/C(=C\c2cc([N+](=O)[O-])ccc2O)SC(=S)N1Cc1ccc(Cl)cc1	inactive
O=C(CNC(=O)c1nc[nH]c1C(=O)NCC(=O)OCc1ccccc1)OCc1ccccc1	inactive
COc1ccc(OC)c2[nH]c(=O)c(CCNS(=O)(=O)c3ccc(Cl)cc3)cc12	inactive
Cc1cccc(C(=O)NCC(=O)OCc2nc(N)nc(Nc3ccccc3C)n2)c1	inactive
O=C(O)CCCc1nc(-c2ccccc2)no1	inactive
CCOc1cc(/C=C2\N=C(SC)SC2=O)cc([N+](=O)[O-])c1OC(C)=O	inactive
CCC(C)OC(=O)C1=C(C)NC(=O)CC1c1ccccc1OC (stereo not given)	inactive
Cc1ccc(/C=C/C(=O)C2C(=O)c3ccccc3C2=O)cc1	inactive
Cc1noc(C)c1C(=O)NCc1ccccc1Br	inactive
O=C(NNC1CC(=O)N(c2ccc(Br)cc2)C1=O)c1cccnc1 (stereo not given)	inactive
O=C(O)c1ccc(N=C2SCC(=O)N2Cc2ccccc2)cc1	inactive
O=C1CC(C(=O)Nc2ccc(Br)cc2)S/C(=N\N=C\c2ccco2)N1 (stereo not given)	inactive
CN(C)S(=O)(=O)c1cc(NC(=O)CSc2ncc(C(F)(F)F)cc2Cl)ccc1Cl	inactive

SMILES	outcome
COc1cccc(NC(=S)/C(=C(\[O-])c2cc(C)n(-c3ccccc3F)c2C)[n+]2ccc(N(C)C)cc2)c1	inactive
O=C(c1cc2cc(Cl)ccc2[nH]1)N1CCCCC1	inactive
C/C(=N\N=C(/N)SC1CC(=O)N(c2ccc(Br)cc2)C1=O)c1cccs1 (stereo not given)	inactive
CCN(CC)c1ccc(/C=N/NC(=O)Cc2cccs2)c(O)c1	inactive
C[C@H](CO)N1C[C@H](C)[C@H](CN(C)S(=O)(=O)c2cccs2)Oc2ccc(NC(=O)Nc3ccc4c(c3)OCO4)cc2CC1=O	inactive
Cc1ccc(-n2ncc3c(=O)[nH]c(SCC(=O)N4CC(=O)Nc5ccccc54)nc32)cc1	inactive
O=C(Cc1ccccc1[N+](=O)[O-])OCC(=O)c1c[nH]c2ccccc12	inactive
COc1ccc(S(=O)(=O)NCC2CCCN(Cc3cn(C)nc3C)C2)cc1 (stereo not given)	inactive
O=C(Cn1cc2c(n1)CCCC2)Nc1cc(-c2cccc(Cl)c2)no1	inactive
COc1ccc(-c2nc3ccccc3c(=O)n2CCCN2CCOCC2)cc1	inactive
CCCCOc1[nH]c2nc(-c3ccco3)n(Cc3ccco3)c(=N)c2c1C#N	inactive
COC(=O)c1sc(NC(C)=O)c(C(=O)OC)c1C	inactive
O=C1NN(c2ccc(Cl)c(Cl)c2)C(=O)/C1=C/c1ccc(-c2ccccc2C(=O)O)o1	inactive
O=[N+]([O-])c1ccc2[nH]c(=S)sc2c1	inactive
Clc1cccc(/C=N/N2CCN(Cc3ccccc3)CC2)c1	inactive
O=C(Nc1cnc2sccn2c1=O)c1ccccc1Cl	inactive
CC1=NN(c2ccc([N+](=O)[O-])cc2)C(=O)C1	inactive
Cc1ccc(-n2nnnc2SCC(=O)Nc2nc(-c3ccc(F)cc3)cs2)cc1C	inactive
COc1ccccc1CO/N=C/NC(=O)c1c(OC)ccnc1Oc1ccc(F)cc1	inactive
COCCNC(=O)C1CC(=O)N(c2ccc(OC)cc2)C1c1ccc(OC)cc1 (stereo not given)	inactive
CCCOC(=O)c1ccc(NC(=O)c2cc(OC)c(OC)c(OC)c2Br)cc1	inactive
Cc1cccc(NC(=O)CN2C(=O)N/C(=C/c3ccc(C)s3)C2=O)c1	inactive
CCOc1cc(C2NC(=O)NC(C)=C2C(=O)OCC2CCCCC2)ccc1O (stereo not given)	inactive
COc1ccc(/C=C2/NC(=O)N(CC(=O)Nc3cccc(C)c3)C2=O)cc1O	inactive
CC(C)NC(=O)N1CCC(n2nccc2NC(=O)CCOc2ccccc2)CC1	inactive
